PubChem BioAssay (NCATS)
Inconclusive results are not listed. Active and inactive are the calls of the source. Calls come from the whole dose curve; as a rule, active = well fitted curve in the direction sought with a large enough effect; inconclusive = small, poorly fitted or top-dose-only effect, or another doubt; inactive = no such curve, though single readings can be large; an effect the other way counts as inactive or inconclusive.

Key:
CRL-7250 = normal cell line; assay: Cytotoxic Profiling of Annotated Libraries Using Quantitative High-Throughput Screening (AID 1296008); conditions: Five cell lines viability, CellTiter-Glo ATP luminescence, 48-72 h; max response: active compounds read low; note: nearly all actives have a fitted effect of over 60% in size; for max response: % is set by controls: 0 for no effect and ±100 for the full control effect
In short: (§1)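 Cytotoxicity was measured as CellTiter-Glo ATP luminescence, read after 10 min at room temperature. Compound treatment of the cells lasted 48 or 72 hr at 37 degrees Celsius in a qHTS format.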

HEK293 = assay: as above; conditions: Five cell lines viability, CellTiter-Glo ATP luminescence, 48-72 h; max response: active compounds read low
In short: as §1

HaCat [1] = assay: as above; conditions: Five cell lines viability, CellTiter-Glo ATP luminescence, 48-72 h; max response: active compounds read low
In short: as §1

KB-3-1 = assay: as above; conditions: Five cell lines viability, CellTiter-Glo ATP luminescence, 48-72 h; max response: active compounds read low
In short: as §1

NIH3T3 [2] = assay: as above; conditions: Five cell lines viability, CellTiter-Glo ATP luminescence, 48-72 h; max response: active compounds read low
In short: as §1

HACAT [3] = assay: qHTS assay to identify novel small-molecules to repurpose for Merkel cell carcinoma treatment (AID 1296009); conditions: MCC and control cell lines, CellTiter-Glo viability, 72 h; at 44.8 µM (top of the series) unless noted; note: nearly all actives have a fitted effect of over 60% in size
In short: (§2)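 Cell viability measured by CellTiter-Glo following 72 hr compound treatment at 37 degree celsius, with NPC and MIPE libraries tested in 8- and 11-point concentration series.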

NIH3T3 [4] = assay: as above; conditions: MCC and control cell lines, CellTiter-Glo viability, 72 h; at 44.8 µM (top of the series) unless noted
In short: as §2

C33A = assay: Primary qHTS to identify gynecologic anti-cancer compounds using libraries of approved drugs and bioactive compounds (AID 1345084); conditions: Gynecologic cancer cell panel viability, ATPlite luminescence, 48 h; series mostly up to 57.5 µM; note: % is set by controls: 0 for no effect and ±100 for the full control effect; nearly all actives have a fitted effect of over 55% in size
In short: (§3)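 Luminescence from the ATPlite ATP-monitoring reagent indicates viable cell number; lower signal means cytotoxicity. Cells received compound 16 h after seeding and were exposed for 48 h across five concentrations.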

CASKI = assay: as above; conditions: Gynecologic cancer cell panel viability, ATPlite luminescence, 48 h; series mostly up to 57.5 µM
In short: as §3

Es-2 = assay: as above; conditions: Gynecologic cancer cell panel viability, ATPlite luminescence, 48 h; series mostly up to 57.5 µM
In short: as §3

HeLa = assay: as above; conditions: Gynecologic cancer cell panel viability, ATPlite luminescence, 48 h; series mostly up to 57.5 µM
In short: as §3

Hek293T = assay: as above; conditions: Gynecologic cancer cell panel viability, ATPlite luminescence, 48 h, control line for the selectivity index; series mostly up to 57.5 µM
In short: as §3

JEG-3 = assay: as above; conditions: Gynecologic cancer cell panel viability, ATPlite luminescence, 48 h; series mostly up to 57.5 µM
In short: as §3

OV90 = assay: as above; conditions: Gynecologic cancer cell panel viability, ATPlite luminescence, 48 h; series mostly up to 57.5 µM
In short: as §3

CAOV3 = assay: as above; conditions: Gynecologic cancer cell panel viability, ATPlite luminescence, 48 h; series mostly up to 57.5 µM
In short: as §3

PA-1 = assay: as above; conditions: Gynecologic cancer cell panel viability, ATPlite luminescence, 48 h; series mostly up to 57.5 µM
In short: as §3

CC(=O)O[C@@H](C[C@@H]1C=C(C)C(=O)O1)[C@H](C)[C@H]1CCC2[C@@]3(C)CC[C@H](O[C@@H]4O[C@H](CO)[C@@H](O)[C@H](O)[C@H]4O[C@@H]4O[C@@H](C)[C@H](O)[C@@H](O)[C@H]4O)C(C)(C)C3CC[C@@]2(C)[C@@]12COC(=O)C2 (stereo not given in full)
inactive: outcome (CRL-7250) | max response (HEK293) -15.8% | outcome (HaCat [1]) | max response (KB-3-1) 1.23% | outcome (NIH3T3 [2]) | outcome (HACAT [3]) inactive [at 9.27 µM] | outcome (NIH3T3 [4]) inactive [at 9.27 µM] | activity change, negative = cytotoxicity (C33A) 13.5% [at 11.6 µM] | activity change, negative = cytotoxicity (CASKI) 4.88% [at 11.6 µM] | activity change, negative = cytotoxicity (Es-2) 8.74% [at 11.6 µM] | activity change, negative = cytotoxicity (HeLa) 5.41% [at 11.6 µM] | activity change, negative = cytotoxicity (Hek293T) 15.9% [at 11.6 µM] | activity change, negative = cytotoxicity (JEG-3) -9.52% [at 11.6 µM] | activity change, negative = cytotoxicity (OV90) 15.4% [at 11.6 µM]

NC(=O)[C@@H]1CC[C@H](c2ccc(OCc3ccccc3F)cc2)N1
inactive: max response (CRL-7250) -6.02% | max response (HEK293) 2.17% | outcome (HaCat [1]) | max response (KB-3-1) -8.37% | outcome (NIH3T3 [2]) | outcome (HACAT [3]) | outcome (NIH3T3 [4]) | Potency (C33A) | Potency (CAOV3) | outcome (CASKI) | Potency (Es-2) | Potency (HeLa) | Potency (Hek293T) | Potency (JEG-3) | Potency (PA-1)

CN1CCN(C(=O)c2cc3cc(Cl)ccc3[nH]2)CC1
inactive: max response (CRL-7250) -2.46% | max response (HEK293) -8.86% | outcome (HaCat [1]) | max response (KB-3-1) -0.0663% | outcome (NIH3T3 [2]) | outcome (HACAT [3]) | outcome (NIH3T3 [4]) | Potency (C33A) | outcome (CASKI) | Potency (Es-2) | Potency (HeLa) | Potency (Hek293T) | Potency (JEG-3) | Potency (OV90) | Potency (PA-1)

CCOC(=O)CSc1nc2c(sc3ccccc32)c(=O)n1CCCN1CCCC1
inactive: outcome (CRL-7250) | max response (HEK293) -12.6% | outcome (HaCat [1]) | outcome (KB-3-1) | outcome (NIH3T3 [2]) | outcome (HACAT [3]) | outcome (NIH3T3 [4]) | Potency (C33A) | Potency (CAOV3) | outcome (CASKI) | Potency (Es-2) | Potency (Hek293T) | Potency (JEG-3) | Potency (OV90) | Potency (PA-1)

COc1ccc(Oc2c(Cl)cnn(C3c4ccccc4-c4ccccc43)c2=O)cc1
inactive: max response (CRL-7250) -3.95% | max response (HEK293) -2.77% | outcome (HaCat [1]) | max response (KB-3-1) -2.29% | outcome (NIH3T3 [2]) | outcome (HACAT [3]) | outcome (NIH3T3 [4]) | Potency (C33A) | outcome (CASKI) | Potency (Es-2) | Potency (HeLa) | Potency (Hek293T) | Potency (JEG-3) | Potency (OV90) | Potency (PA-1)

C[C@H]1CC[C@H]2[C@@H](C=C[C@@](C)(O)[C@]2(C)C(=O)CCO)C1
inactive: outcome (CRL-7250) | max response (HEK293) 4.9% | outcome (HaCat [1]) | max response (KB-3-1) 5.8% | outcome (NIH3T3 [2]) | outcome (HACAT [3]) | outcome (NIH3T3 [4]) | Potency (C33A) | Potency (CAOV3) | outcome (CASKI) | Potency (Es-2) | Potency (HeLa) | Potency (Hek293T) | Potency (OV90) | Potency (PA-1)

C[C@@H]1O[C@@H](O[C@@H]2[C@@H](O)[C@H](O[C@@H]3[C@@H](O)[C@@H](O)[C@H](O[C@H]4[C@H](OC(=O)[C@]56CCC(C)(C)C[C@H]5C5=CCC7[C@@]8(C)C[C@H](O)[C@H](O[C@@H]9O[C@H](C(=O)O)[C@@H](O)[C@H](O)[C@H]9O)[C@@](C)(CO)C8[C@H](O)C[C@@]7(C)[C@]5(C)C[C@H]6O)O[C@@H](CO)[C@@H]4O)O[C@H]3C)OC[C@H]2O)[C@H](O)[C@H](O)[C@H]1O (stereo not given in full)
inactive: max response (CRL-7250) 0.0733% | max response (HEK293) 1.63% | outcome (HaCat [1]) | outcome (KB-3-1) | outcome (NIH3T3 [2]) | outcome (HACAT [3]) inactive [at 9.27 µM] | outcome (NIH3T3 [4]) inactive [at 9.27 µM] | activity change, negative = cytotoxicity (C33A) 7.96% [at 6.55 µM] | activity change, negative = cytotoxicity (CAOV3) -1.08% [at 6.55 µM] | activity change, negative = cytotoxicity (CASKI) 4.5% [at 6.55 µM] | activity change, negative = cytotoxicity (Es-2) 7.92% [at 6.55 µM] | activity change, negative = cytotoxicity (HeLa) 5.7% [at 6.55 µM] | activity change, negative = cytotoxicity (Hek293T) 11.5% [at 6.55 µM] | activity change, negative = cytotoxicity (JEG-3) 3.64% [at 6.55 µM] | activity change, negative = cytotoxicity (OV90) 0.206% [at 6.55 µM] | activity change, negative = cytotoxicity (PA-1) 24% [at 6.55 µM]

CC1CC(=O)C2C(O)(C1)CC(O)C13OC1c1c(O)cccc1C(=O)C23O (stereo not given)
inactive: outcome (CRL-7250) | max response (HEK293) -12.4% | outcome (HaCat [1]) | max response (KB-3-1) 3.15% | outcome (NIH3T3 [2]) | outcome (HACAT [3]) | outcome (NIH3T3 [4]) | Potency (C33A) | Potency (CAOV3) | outcome (CASKI) | Potency (Es-2) | Potency (HeLa) | Potency (JEG-3) | Potency (OV90) | Potency (PA-1)

CC1(C)CC[C@]2(C(=O)O[C@@H]3O[C@H](CO)[C@@H](O)[C@H](O)[C@H]3O)CC[C@]3(C)C(=CCC4[C@@]5(C)CC[C@H](OC6OC(C(=O)O)C(OC7OC(CO)C(O)C(O)C7O)C(O)C6O)C(C)(C)C5CC[C@]43C)C2C1 (stereo not given in full)
inactive: max response (CRL-7250) 0.724% | max response (HEK293) 3.09% | outcome (HaCat [1]) | outcome (KB-3-1) | outcome (NIH3T3 [2]) | outcome (HACAT [3]) inactive [at 9.27 µM] | outcome (NIH3T3 [4]) inactive [at 9.27 µM] | activity change, negative = cytotoxicity (C33A) 1.52% [at 11.6 µM] | activity change, negative = cytotoxicity (CASKI) 15.2% [at 11.6 µM] | activity change, negative = cytotoxicity (Es-2) 1.85% [at 11.6 µM] | activity change, negative = cytotoxicity (HeLa) 2.77% [at 11.6 µM] | activity change, negative = cytotoxicity (Hek293T) 10.4% [at 11.6 µM] | activity change, negative = cytotoxicity (JEG-3) 9.79% [at 11.6 µM] | activity change, negative = cytotoxicity (OV90) 8.01% [at 11.6 µM] | activity change, negative = cytotoxicity (PA-1) 3.63% [at 11.6 µM]

CCC(C)/C=C(C)/C=C/C1=CC2=C(Cl)C(=O)C(C)(OC(C)=O)C(=O)C2=CN1C(CCC(=O)O)C(=O)O (stereo not given)
inactive: max response (CRL-7250) -2.2% | max response (HEK293) -1.69% | outcome (HaCat [1]) | outcome (KB-3-1) | outcome (NIH3T3 [2]) | outcome (HACAT [3]) inactive [at 17.4 µM] | outcome (NIH3T3 [4]) inactive [at 17.4 µM] | Potency (C33A) | Potency (CAOV3) | outcome (CASKI) | Potency (Es-2) | Potency (HeLa) | Potency (JEG-3) | Potency (OV90) | Potency (PA-1)

CC1=C2C[C@@]3(C)[C@@H](CCC[C@@H]3C)C[C@@]2(O)OC1=O
inactive: outcome (CRL-7250) | max response (HEK293) -2.55% | outcome (HaCat [1]) | max response (KB-3-1) 8.04% | outcome (NIH3T3 [2]) | outcome (HACAT [3]) | outcome (NIH3T3 [4]) | Potency (C33A) | outcome (CASKI) | Potency (Es-2) | Potency (HeLa) | Potency (Hek293T) | Potency (JEG-3) | Potency (OV90) | Potency (PA-1)

C=C1CC[C@H]2[C@@](C)(CCC(OC3OC(CO)C(O)C(O)C3O)[C@@]2(C)CO)C1C(=O)CC1=CCOC1=O (stereo not given in full)
inactive: outcome (CRL-7250) | max response (HEK293) -9.97% | outcome (HaCat [1]) | outcome (KB-3-1) | outcome (NIH3T3 [2]) | outcome (HACAT [3]) inactive [at 17.4 µM] | outcome (NIH3T3 [4]) inactive [at 17.4 µM] | Potency (C33A) | outcome (CASKI) | Potency (Es-2) | Potency (HeLa) | Potency (Hek293T) | Potency (JEG-3) | Potency (OV90) | Potency (PA-1)
